Structures are written as SMILES. Values joined by “and” are separate entries in the source; they are usually repeats but may differ in a detail not shown here. Equal values may be shown once. Inconclusive results are not listed. Active and inactive are the calls of the source. Calls come from the whole dose curve. Numbered stars: 1 amine (or outer) side, 2 acyl side, 3 side chain; on linkers, the order of the positions; unused ones are H or OH. Bridge positions count the residues as written; N and C are the ends. Square brackets hold non-standard residues; d marks the D form. Peptide text beside a SMILES is read from it. I, II: the chains in the order shown. Actinocin(9to1) = Cc1c2oc3c(C)ccc(C(=O)[*:1])c3nc-2c(C(=O)[*:2])c(N)c1=O; NMeV = CN[C@H](C(=O)O)C(C)C; Sar = CNCC(=O)O

The nature of the test: Primary qHTS to identify inhibitors of SARS-CoV-2 cell entry (AID 1645846). Note: nearly all actives have a fitted effect of over 45% in size. As to conditions: SARS-CoV-2 pseudovirus cell entry assay, luminescence; activity change, negative = inhibition: at 57.1 µM (top of the series) unless noted; series mostly up to 57.1 µM. The text has this: Assay Provider: Wei Zheng, Ph.D.
National Center for Advancing Translational Sciences, National Institute of Health, Rockville, MD.
SARS-CoV-2 spike protein, within the viral envelope, mediates viral attachment and infection of host cells. The SARS-CoV-2 spike protein specifically binds to the host receptor ACE2 (Angiotensin-converting enzyme 2). This interaction promotes endocytosis of the viral particle, additional events lead to viral-host cell membrane fusion and release of the viral contents, allowing viral replication.
While SARS-CoV-2 requires BSL-3 facilities for live virus work, pseudotyped partices (PP) that incorporate SARS-CoV-2 spike proteins without replication elements could facilitate studies on viral entry mechanisms in a BSL-2 setting. This PP cell entry assay could also enable screening of small molecule compound libraries in BSL-2 setting to identify inhibitors of SARS-CoV-2 cell entry.
PROTOCOL TABLE (format as described by Inglese J, Shamu CE and Guy RK. 2007)
SEQUENCE No. (e.g., 1, 2, 3, etc.); […] (e.g., Cells, Incubation, Reagent, etc.); VALUE and DESCRIPTION.
1. Cells. Seed 1500 HEK293-ACE2 cells (Expi293F with stable expression of human ACE2) in 2 uL/well media (DMEM, 10% FBS, 1x L-glutamine, 1x Pen/Strep, 1 ug/ml puromycin) in white 1536-well assay plates (Greiner #782073).
2. Incubation. Incubate at 37C with 5% CO2 overnight (~16 h).
3. Compounds. Dispense 23 nL/well compounds in DMSO via pin transfer.
4. Incubation. Incubate for 1 hr at 37C 5% CO2.
5. Reagent. Dispense 2 uL/well of SARS-CoV-2-S pseudotyped particles. [a] PPs are produced with murine leukemia virus pseudotyping. [b] SARS-CoV-2-S is Wuhan-Hu-1 sequence (BEI #NR-52420) with C-terminal 19 amino acid truncation.
6. Centrifuge. […]
7. Incubation. Incubate at for 48 hr at 37C 5% CO2
8. Centrifuge. Remove supernatant with gentle centrifugation using a Blue Washer (BlueCat Bio).
9. Reagent. Dispense 4 uL/well of Bright-Glo Luciferase detection reagent (Promega #E2620).
10. Incubation. Incubate for 5 min at room temperature.
11. Detection. Read luminescence signal (Viewlux plate reader, PerkinElmer). Data was normalized with wells containing SARS-CoV-2-S PP as 100%, and wells containing bald PP (no fusion protein) as 0%.
(qHTS replaces the single test concentration by a dilution series.)
As to `CC(C)(C)NC(=O)[C@@H]1CN(Cc2cccnc2)CCN1C[C@@H](O)C[C@@H](Cc1ccccc1)C(=O)N[C@H]1c2ccccc2C[C@H]1O`, the activity change, negative = inhibition came out at 4.24%.
For the compound `CC(C)Nc1cccnc1N1CCN(C(=O)c2cc3cc(NS(C)(=O)=O)ccc3[nH]2)CC1`, the Potency entry is “inactive”.
Consider `Cc1sc2c(c1C)C(c1ccc(Cl)cc1)=N[C@@H](CC(=O)OC(C)(C)C)c1nnc(C)n1-2`, for which the activity change, negative = inhibition is -18.3%.
Take `Cn1c(=O)c2c(ncn2CC(O)CO)n(C)c1=O` (stereo unspecified): the Potency entry is “inactive” and the activity change, negative = inhibition turned out to be 4.29%.
`N[C@@H](Cc1cc(I)c(Oc2cc(I)c(O)c(I)c2)c(I)c1)C(=O)O`: the activity change, negative = inhibition was -14.2%.
For the compound `Clc1ccc2c(c1)C(N1CCNCC1)=Nc1ccccc1O2`, the activity change, negative = inhibition is -2.85%.
`CC1(C)O[C@@H]2[C@@H](CO[C@@]3(COS(N)(=O)=O)OC(C)(C)O[C@@H]23)O1`: the activity change, negative = inhibition was -8%.
Same read-out and setting: as for `CC(O)(CS(=O)(=O)c1ccc(F)cc1)C(=O)Nc1ccc(C#N)c(C(F)(F)F)c1` (stereo unspecified), the figure is -21.9%.
As to `CC[N+](C)(C)c1cccc(O)c1`, the Potency entry is “inactive”.
For `CCC1C(=O)OCC1Cc1cncn1C` (stereo unspecified), the activity change, negative = inhibition was found to be 2.21%.
Regarding `Cc1nc(-c2ccc(OCC(C)C)c(C#N)c2)sc1C(=O)O`, the Potency result is “inactive”.
For `CC[C@@H](CO)NCCN[C@@H](CC)CO`, the activity change, negative = inhibition was -13.9%.
As to `NC(=O)OCC(COC(N)=O)c1ccccc1`, the activity change, negative = inhibition is -1.23% and the Potency result was “inactive”.
In the case of `CCN(CCO)CCCC(C)Nc1ccnc2cc(Cl)ccc12` (stereo unspecified), the activity change, negative = inhibition was -16.5% [at 5.25 µM] and the outcome was “inactive [at 5.25 µM]”.
Regarding `O=c1[nH]c2ccccc2n1CCCN1CCC(n2c(=O)[nH]c3cc(Cl)ccc32)CC1`, the activity change, negative = inhibition was -22.6%.
As to `CN1CCN(C(=O)O[C@H]2c3nccnc3C(=O)N2c2ccc(Cl)cn2)CC1`, the Potency result was “inactive”.
Consider `Cc1c2oc3c(C)ccc(C(=O)N[C@@H]4C(=O)N[C@H](C(C)C)C(=O)N5CCC[C@H]5C(=O)N(C)CC(=O)N(C)[C@@H](C(C)C)C(=O)O[C@@H]4C)c3nc-2c(C(=O)N[C@@H]2C(=O)N[C@H](C(C)C)C(=O)N3CCC[C@H]3C(=O)N(C)CC(=O)N(C)[C@@H](C(C)C)C(=O)O[C@@H]2C)c(N)c1=O` (I: T[dV]P[Sar][NMeV] / II: T[dV]P[Sar][NMeV]; ester I:1-I:C, II:1-II:C; linker I:N-II:N via Actinocin(9to1)), for which the activity change, negative = inhibition was -94.7%.
As to `C=C1CC[C@@]2(O)[C@H]3Cc4ccc(O)c5c4[C@@]2(CCN3CC2CC2)[C@H]1O5`, the Potency entry was “inactive”.
Turning to `COC(=O)[C@@H]1CC2=CC(=O)CC[C@]2(C)[C@@]23O[C@@H]2C[C@@]2(C)[C@@H](CC[C@@]24CCC(=O)O4)[C@H]13`, the activity change, negative = inhibition was -17.3% and the Potency result is “inactive”.
Consider `Cc1[nH]c(=O)c(C#N)cc1-c1ccncc1`, for which the Potency result was “inactive”.
As to `CC(=O)N[C@@H](CS)C(=O)O`, the Potency result is “inactive”.
For `CC(C(=O)O)c1cccc(C(=O)c2ccccc2)c1` (stereo unspecified), the Potency entry was “inactive” and the activity change, negative = inhibition is -2.03%.
Turning to `CC(C)NC[C@@H](O)COc1ccc(CC(N)=O)cc1`, the activity change, negative = inhibition is -29.4%.
Turning to `CN1C(CCl)Nc2cc(Cl)c(S(N)(=O)=O)cc2S1(=O)=O` (stereo unspecified), the Potency result was “inactive”.
As for `Cc1ccsc1C(=CCCN1CCC[C@@H](C(=O)O)C1)c1sccc1C`, the activity change, negative = inhibition is -13.3%.
Still for that read-out and setting: the result for `COc1cc2c(c(OC)c1OC)-c1ccc(OC)c(=O)cc1[C@@H](NC(C)=O)CC2` reads -76.4%.
On to `C[N+]1(C)CCC(OC(=O)C(O)(c2ccccc2)C2CCCC2)C1` (stereo unspecified), for which the Potency entry is “inactive”.
For `CN(CCOc1ccc(NS(C)(=O)=O)cc1)CCc1ccc(NS(C)(=O)=O)cc1`, the activity change, negative = inhibition is 4.03% and 4.22%.
On to `N=c1nc(N2CCCCC2)cc(N)n1O`, for which the activity change, negative = inhibition is -11.3%.
With `CCN(CC)CCNC(=O)c1cc(Cl)c(N)cc1OC`, the Potency result was “inactive”.
Same read-out and setting: as for `NS(=O)(=O)c1cc2c(cc1C(F)(F)F)NCNS2(=O)=O`, the entry is “inactive”; as for `CN(C)[C@@H]1C(=O)C(C(N)=O)=C(O)[C@@]2(O)C(=O)C3=C(O)c4c(O)cccc4[C@@](C)(O)[C@H]3C[C@@H]12`, “inactive”.
For `CN(C)c1nc(N(C)C)nc(N(C)C)n1`, the activity change, negative = inhibition is -16.8% and the Potency result is “inactive”.
The like results for `Cn1cnc([N+](=O)[O-])c1Sc1ncnc2nc[nH]c12` were, in that order, -53.9% and “inactive”.

Source of the values: PubChem BioAssay (NCATS).
